# Assay results reported in PubChem BioAssay (EPA / NIEHS).
# Activity calls are given as the source filed them. How the source made its calls: active means hit-call score of the fitted dose curve at least 0.9, where 1 is the maximum; inactive means score below 0.9.
# Test: ATG_ERE_CIS: Attagene CIS-FACTORIAL HepG2 Assay for Estrogen Response Element (ERE) (AID 2282940)
# Settings: HepG2 ERE cis-reporter, Attagene RNA transcript; actives raise or lower the signal
# Description: ATG_CIS is a cell-based, multiplexed-readout assay that uses HepG2, a human liver cell line, with measurements taken at 24 hours after chemical dosing in a 24-well plate.ATG_ERE_CIS is one of 52 assay component(s) measured or calculated from the ATG_CIS assay. It is designed to make measurements of mRNA induction, a form of inducible reporter, as detected with fluorescence intensity signals by Reverse transcription polymerase chain reaction (RT-PCR) and Capillary electrophoresis technology.Data from the assay component ATG_ERE_CIS was analyzed into 1 assay endpoint. This assay endpoint, ATG_ERE_CIS, was analyzed with bidirectional fitting relative to DMSO as the negative control and baseline of activity. Using a type of inducible reporter, measures of mRNA for gain or loss-of-signal activity can be used to understand the reporter gene at the transcription factor-level as they relate to the gene ESR1. Furthermore, this assay endpoint can be referred to as a primary readout, because this assay has produced multiple assay endpoints where this one serves a reporter gene function. To generalize the intended target to other relatable targets, this assay endpoint is annotated to the nuclear receptor intended target family, where the subfamily is steroidal.
# Human liver HepG2 cells are transiently transfected with multiple reporter transcription units (MRTUs) in 6-well plates using FuGene 6 reagent (Roche; 3 ml FuGene/1 mg DNA). The MRTU constructs are regulated by a cis-regulating element (promoter). […] A major difference between the CIS and TRANS system is that in CIS activities of endogenous TFs are measured, whereas the TRANS assay evaluates changes in activities of exogenous, chimeric NR-Gal4 proteins. […] At the end of 24 hour incubation, total RNA was isolated using TriZol reagent (Invitrogen). The isolated RNA is then reverse-transcribed using oligo(dT) primer and Mo-MLV reverse transcriptase (Invitrogen) with DNAse I (Ambion) treatment for 30 min. The one-tenth of the produced cDNA was amplified by PCR using Taq DNA polymerase (Invitrogen) and two reporter sequence-specific primers. The PCR products were fluorescently labeled by primer extension with 6-arboxyfluorescein (6-FAM) 5'-labeled reporter sequence-specific primer (2 min at 95 C, 20 s at 68 C and 10 min at 72 C) and these products were digested with 5U of HpaI (New England Biolabs) for 2h at 37 C. The fragments were purified using Qiaquick PCR columns (Qiagen), analyzed on an ABI 3130xL genetic analyzer (Applied Biosystems) with peak positions identified by using a set of X-rhodamine (ROX)-labeled MapMarker1000 molecular weight standards (BioVentures). The raw capillary electrophoresis data was processed using Attagraph software (Attagene).
SMILES,outcome,AC50
CCNc1nc(NCC)nc(SC)n1,inactive,–
CCOC(=O)Cc1ccccc1,inactive,–
C1CCC(C2CCCCC2)CC1,inactive,–
O=C(NC(=O)c1c(F)cccc1F)Nc1cc(Cl)c(Oc2ncc(C(F)(F)F)cc2Cl)c(Cl)c1,inactive,–
O=c1oc2ccccc2c(O)c1C(CC(O)c1ccc(-c2ccc(Br)cc2)cc1)c1ccccc1 (stereo not given),inactive,–
C#CCOC(=O)/C=C(C)/C=C/CC(C)CCCC(C)C (stereo not given),inactive,–
Cc1cc(C(C)(C)c2ccc(O)c(C)c2)ccc1O,–,0.265 µM (active)
COC(=O)c1cc(Oc2ccc(Cl)cc2Cl)ccc1[N+](=O)[O-],–,39.1 µM (active)
Cc1cccc(N=Nc2ccc(N(C)C)cc2)c1,inactive,–
Cc1cc(Cl)ccc1OC(C)C(=O)O (stereo not given),inactive,–
O=[N+]([O-])c1c2ccccc2cc2ccccc12,–,7.14 µM (active)
OC(Cc1ccccc1Cl)(Cn1[nH]cnc1=S)C1(Cl)CC1 (stereo not given),–,7.38 µM (active)
CCOc1ccc(N)cc1,inactive,–
Oc1cccc(-c2ccccc2)c1,–,6.35 µM (active)
CC(C)=CC1C(C(=O)OCc2cccc(Oc3ccccc3)c2)C1(C)C (stereo not given),–,100 µM (active)
CN(C)c1ccc(N=O)cc1,inactive,–
CN(C1CCCCC1)C1CCCCC1,inactive,–
CCCCOC(=O)COC(=O)c1ccccc1C(=O)OCCCC,inactive,–
CCCCC(CC)COC(=O)Cl (stereo not given),inactive,–
CS(=O)(=O)c1ccc(C(=O)C2C(=O)CCCC2=O)c(Cl)c1COCC(F)(F)F,–,27.3 µM (active)

SMILES,outcome,AC50
NNCCO,–,25.4 µM (active)
Fc1cccc(Cl)c1CCl,inactive,–
Cc1cc(C(F)(C(F)(F)F)C(F)(F)F)ccc1NC(=O)c1cccc(I)c1C(=O)NC(C)(C)CS(C)(=O)=O,inactive,–
O=C/C(Cl)=C(/Cl)C(=O)O,inactive,–
CC(C)(C)c1ccc(CCOc2ncnc3ccccc23)cc1,inactive,–
CCCCC(CC)C(=O)Cl (stereo not given),inactive,–
CCC[CH2][Sn]([Cl])([Cl])[CH2]CCC,–,0.312 µM (active)
C=CC(=O)NC(C)(C)CC(C)=O,inactive,–
Cc1ccc2nc3sc(=O)sc3nc2c1,inactive,–
O=C(NC(=O)c1c(F)cccc1F)Nc1ccc(Cl)cc1,inactive,–
CCCCCCCCCCCCCCC(Br)C(=O)O (stereo not given),inactive,–
CCCSP(=S)(OCC)Oc1ccc(SC)cc1 (stereo not given),–,7.28 µM (active)
O=[N+]([O-])c1ccc(Cl)c([N+](=O)[O-])c1,inactive,–
C=CC(=O)[O][Sn]([CH2]CCC)([CH2]CCC)[CH2]CCC,–,0.0146 µM (active)
Oc1ccc(Cc2ccc(O)cc2)cc1,–,0.774 µM (active)
Cc1cccc(C)c1NC(=O)CN1CCCC1=O,inactive,–
C1CN2CCN1CC2,inactive,–
N#Cc1ccccc1N,inactive,–
CCC(C)(C#N)N=NC(C)(C#N)CC (stereo not given),inactive,–
Nc1ccc(Br)cc1,inactive,–
